According to PubChem BioAssay AID1159580 (chemical genetic matrix, 2015):
“And” between values parts separate entries of the source, which are not always exact repeats. Equal entries are not always repeated. The campaign covered roughly 5,500 compounds. About 2,000 (36%) were called active. Roughly 18% stayed inconclusive and do not appear here. No stated cut-off is given here; in the data, active means normalized growth mostly below about 0.91 (no sharp cut-off); inconclusive means no clear call, values can overlap the other calls; inactive means mostly above about 0.92. This is one part of the list.

Experiment: chemical genetic growth profiling, strain panel (AID 1159580);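 further: tested at 20 µM; growth read once vehicle control cultures reached saturation at 30 °C; 1 = growth at the plate median or of vehicle wells; lower values mean less growth of the strain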
Settings: S. cerevisiae deletion strains, growth OD

Measured: normalized growth

CC[C@H]1OC(=O)[C@H](C)[C@@H](O[C@H]2C[C@@](C)(OC)[C@@H](O)[C@H](C)O2)[C@H](C)[C@@H](O[C@@H]2O[C@H](C)C[C@H](N(C)C)[C@H]2O)[C@](C)(O)C[C@@H](C)[C@@H]2N[C@@H](COCCOC)O[C@H]([C@H]2C)[C@]1(C)O
inactive: locus YAL021C, strain ccr4, hits give low values 0.991 | locus YAL026C, strain drs2, hits give low values 0.993 | locus YAL030W, strain snc1, hits give low values 0.999 | locus YBL061C, strain skt5, hits give low values 0.982 | locus YBR009C, strain hhf1, hits give low values 0.995 | locus YBR021W, strain FUR4, hits give low values 1.01 | locus YBR023C, strain chs3, hits give low values 0.993 | locus YBR171W, strain sec66, hits give low values 0.977 | locus YBR229C, strain ROT2, hits give low values 1.01 | locus YBR231C, strain swc5, hits give low values 0.992 | locus YBR279W, strain paf1, hits give low values 0.998 | locus YCL011C, strain gbp2, hits give low values 0.99 | locus YCL016C, strain dcc1, hits give low values 0.985 | locus YCL029C, strain bik1, hits give low values 1.01 | locus YCL061C, strain MRC1, hits give low values 0.982 | locus YCL069W, strain vba3, hits give low values 0.988 | locus YCR088W, strain abp1, hits give low values 0.999 | locus YDL005C, strain med2, hits give low values 0.978 | locus YDL035C, strain GPR1, hits give low values 1.01 | locus YDL040C, strain nat1, hits give low values 0.996 | locus YDL074C, strain BRE1, hits give low values 1.01 | locus YDL101C, strain DUN1, hits give low values 1.05 | locus YDL185W, strain tfp1, hits give low values 1 | locus YDL192W, strain arf1, hits give low values 1.01 | locus YDR001C, strain nth1, hits give low values 0.995 | locus YDR069C, strain doa4, hits give low values 0.995 | locus YDR101C, strain arx1, hits give low values 0.984 | locus YDR137W, strain rgp1, hits give low values 1 | locus YDR159W, strain sac3, hits give low values 0.985 | locus YDR162C, strain NBP2, hits give low values 1 | locus YDR195W, strain ref2 0.966 | locus YDR297W, strain sur2, hits give low values 1 | locus YDR318W, strain mcm21, hits give low values 1.01 | locus YDR334W, strain swr1, hits give low values 0.986 | locus YDR335W, strain msn5, hits give low values 0.998 | locus YDR388W, hits give low values 1.01 | locus YDR392W, strain spt3, hits give low values 0.989 | locus YDR502C, strain sam2, hits give low values 0.997 | locus YEL003W, strain gim4, hits give low values 1 | locus YEL037C, strain rad23, hits give low values 0.997 | locus YEL061C, strain CIN8 (second series), hits give low values 0.998 | locus YEL061C, strain CIN8, hits give low values 1.01 | locus YER015W, strain faa2, hits give low values 1 | locus YER016W, strain bim1, hits give low values 0.987 | locus YER110C, hits give low values 1.01 | locus YER111C, strain swi4, hits give low values 0.991 | locus YER155C, strain BEM2 (second series), hits give low values 0.999 | locus YER155C, strain BEM2, hits give low values 1.01 | locus YER167W, strain BCK2, hits give low values 1 | locus YFR010W, strain ubp6, hits give low values 0.988 | locus YGL078C, strain dbp3, hits give low values 1.01 | locus YGL167C, strain pmr1, hits give low values 0.991 | locus YGL173C, strain kem1, hits give low values 0.984 | locus YGL227W, strain vid30, hits give low values 0.99 | locus YGL240W, strain doc1, hits give low values 0.989 | locus YGL248W, strain PDE1, hits give low values 1.02 | locus YGL253W, strain hxk2, hits give low values 0.998 | locus YGR135W, strain pre9, hits give low values 1.04 | locus YGR252W, strain gcn5, hits give low values 0.991 | locus YHR013C, strain ard1, hits give low values 0.952 | locus YHR027C, strain rpn1, hits give low values 0.983 | locus YHR030C, strain SLT2, hits give low values 1 and 1.04 | locus YHR079C, strain IRE1 (second series), hits give low values 1.01 | locus YHR079C, strain IRE1, hits give low values 1.03 | locus YHR094C, strain hxt1, hits give low values 1.01 | locus YHR129C, strain ARP1, hits give low values 1.01 | locus YHR142W, strain chs7, hits give low values 0.997 | locus YHR200W, strain rpn10, hits give low values 1.01 | locus YIL066C, strain RNR3, hits give low values 1.01 | locus YIL073C, strain SPO22, hits give low values 1.06 | locus YIL125W, strain kgd1, hits give low values 1 | locus YIR030C, strain dcg1, hits give low values 1.02 | locus YJL092W, strain hpr5, hits give low values 0.991 | locus YJL095W, strain BCK1 (second series), hits give low values 0.982 | locus YJL095W, strain BCK1, hits give low values 1.06 and 1 | locus YJL115W, strain asf1, hits give low values 0.995 | locus YJL129C, strain trk1, hits give low values 1.01 | locus YJL134W, strain LCB3, hits give low values 1.01 | locus YJL154C, strain vps35, hits give low values 0.993 | locus YJL164C, strain tpk1, hits give low values 1 | locus YJL166W, strain qcr8, hits give low values 0.993 | locus YJL168C, strain set2, hits give low values 1 | locus YJL187C, strain SWE1 (second series), hits give low values 1.05 | locus YJL187C, strain SWE1, hits give low values 0.991 | locus YJR043C, strain POL32, hits give low values 0.989 | locus YJR066W, strain TOR1, hits give low values 0.982
